# Source: PubChem BioAssay (NCATS)
# Where “and” joins values, the source holds several entries; their conditions need not be identical. Identical values can stand only once. Records with an inconclusive call do not appear. A call without a number means that no potency is given here. Calls of active or inactive are those of the source. Unless noted, calls follow the shape of the dose curve; as a rule, active = well fitted curve in the direction sought with a large enough effect; inconclusive = small, poorly fitted or top-dose-only effect, or another doubt; inactive = no such curve, though single readings can be large; an effect the other way counts as inactive or inconclusive.
# Tests used:
# [1] = Primary qHTS for small molecule stabilizers of the endoplasmic reticulum resident proteome: Secreted ER Calcium Modulated Protein (SERCaMP) assay (AID 1508630)
# Summary of the method: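 GLuc-SERCaMP-expressing SH-SY5Y cells, pretreated 16 h with compound, are challenged with thapsigargin to empty ER calcium stores; after 4 h, coelenterazine is added directly to the medium and luminescence is imaged.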
# [2] = A High-Content qHTS Against Drug Library for the Identification of Small Molecules that Inhibit DYT1 Early Onset Primary Dystonia-Associated Cell Pathology (AID 1645839; calls by dose curve)
# Summary of the method: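 In this high-content image screen, delE TorsinA mislocalization in inducible Flp-In 293 cells is scored as %pathology, with cell count serving as the counterscreen. Compound exposure lasts 48 h under tetracycline induction in reduced-serum medium.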
# [3] = target: Cytochrome P450 2D6 (Homo sapiens) (UniProt P10635); experiment: Cytochrome P450 family 2 subfamily D member 6 (CYP2D6) small molecule antagonists: luciferase biochemical (cell-free) qHTS assay (AID 1645840; active = well fitted curve in the direction sought with a large enough effect in the repeat runs; an effect the other way counts as inactive or inconclusive; also: nearly all actives have a fitted effect of over 55% in size; also: potency is read from the fitted curve at half-maximal effect)
# Summary of the method: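 P450-Glo luminescent screen: recombinant CYP2D6 enzyme–proluciferin substrate mix preincubated with compound 10 min at room temperature, then NADPH regeneration added for 1 h at room temperature. Detection reagent added for 20 min; luciferin light read as relative luminescence units.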
# [4] = target: Cytochrome P450 2C9 (Homo sapiens) (UniProt P11712); experiment: Cytochrome P450 family 2 subfamily C member 9 (CYP2C9) small molecule antagonists: luciferase biochemical (cell-free) qHTS assay (AID 1645842; active = well fitted curve in the direction sought with a large enough effect in the repeat runs; an effect the other way counts as inactive or inconclusive; also: nearly all actives have a fitted effect of over 55% in size; also: potency is read from the fitted curve at half-maximal effect)
# Summary of the method: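 Luminescence, after 20 min with luciferin detection reagent, reflected CYP2C9 turnover during a 1 h NADPH-driven reaction at 37C. Enzyme-substrate mix contained 0.4% bovine serum albumin and was preincubated with compound 10 min at room temperature.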
# [5] = Primary qHTS for inhibitors of nuclear receptor binding SET domain protein 2 (NSD2) in an isogenic RCH-ACV NSD2 p.E1099K mutant (9B) (AID 1645876); also: nearly all actives have a fitted effect of over 70% in size; also: potency is read from the fitted curve at half-maximal effect
# [6] = Primary qHTS for inhibitors of nuclear receptor binding SET domain protein 2 (NSD2) in an RCH-ACV wild type WT cells (2C) (AID 1645877); also: nearly all actives have a fitted effect of over 70% in size; also: potency is read from the fitted curve at half-maximal effect
# [7] = Cytotoxicity counterscreen for inhibitors of SARS-CoV-2 cell entry (AID 1645845; calls by dose curve; also: nearly all actives have a fitted effect of over 50% in size; also: potency is read from the fitted curve at half-maximal effect)
# Summary of the method: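 48 h compound treatment (after 1 h preincubation), HEK293-ACE2 cells, 37 C/5% CO2; ATP luminescence endpoint; normalized to cell wells and media blanks.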
# [8] = Confirmatory qHTS to identify inhibitors of SARS-CoV-2 cell entry (AID 1645844; calls by dose curve; also: potency is read from the fitted curve at half-maximal effect; nearly all actives have a fitted effect of over 45% in size)
# Summary of the method: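 Luminescence from a luciferase reporter, read 48 hr after pseudotyped-particle addition, gives entry signal, normalised to spike-bearing PP wells and bald PP lacking fusion protein wells. Cells are Expi293F stably expressing human ACE2, compound-pretreated 1 hr.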
# [9] = VSVG counterscreen qHTS to identify inhibitors of SARS-CoV-2 cell entry (AID 1645847; calls by dose curve; also: potency is read from the fitted curve at half-maximal effect; nearly all actives have a fitted effect of over 65% in size)
# Summary of the method: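 Expi293F/hACE2 cells, overnight plating; cpd 1 h, 37C/5% CO2; + VSV-G PP (MLV pseudotyping), 48 h; supernatant removed, Bright-Glo luciferase read. Norm: VSV-G PP and bald PP wells.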
# [10] = Primary qHTS to identify inhibitors of SARS-CoV-2 cell entry (AID 1645846; calls by dose curve; also: nearly all actives have a fitted effect of over 45% in size; also: potency is read from the fitted curve at half-maximal effect); details: activity change, negative = inhibition: at 57.1 µM (top of the series) unless noted
# Summary of the method: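 HEK293-ACE2 (Expi293F, stable hACE2), 1500 cells/well, o/n 37C; cpd 23 nL pin, 1 h; MLV-PP w/ SARS-CoV-2-S (Wuhan-Hu-1, Δ19 C-term); 48 h 37C; Bright-Glo luminescence; normalized vs S-PP and bald PP.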
# [11] = target: N-terminal Xaa-Pro-Lys N-methyltransferase 1 (Homo sapiens) (UniProt Q9BV86); experiment: Confirmatory qHTS for Inhibitors of N-terminal methyltransferase 1 (NTMT1): MTaseGlo Assay (AID 1645874); also: potency is read from the fitted curve at half-maximal effect; nearly all actives have a fitted effect of over 65% in size
# Summary of the method: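 Preincubation of NTMT1 (125 nM) plus SAM (100 uM) with test compounds lasted 15 min; methylation of 1 uM SPKRIA then proceeded 30 min in the dark at room temperature. Luciferase signal reported SAH produced.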
# [12] = target: Cytochrome P450 3A4 (Homo sapiens) (UniProt P08684); experiment: Cytochrome P450 family 3 subfamily A member 4 (CYP3A4) small molecule antagonists: luciferase qHTS assay (AID 1645841; active = well fitted curve in the direction sought with a large enough effect in the repeat runs; an effect the other way counts as inactive or inconclusive; also: nearly all actives have a fitted effect of over 45% in size; also: potency is read from the fitted curve at half-maximal effect)
# Summary of the method: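 Luminescent CYP3A4 activity readout: compounds plus enzyme-substrate mix 10 min at room temperature, reaction started with NADPH regenerating system for 1 h, stopped with detection reagent, read after 20 min. Ketoconazole served as control.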
# Cytochrome P450 2C9 (Homo sapiens), sequence (P11712 whole entry, looked up): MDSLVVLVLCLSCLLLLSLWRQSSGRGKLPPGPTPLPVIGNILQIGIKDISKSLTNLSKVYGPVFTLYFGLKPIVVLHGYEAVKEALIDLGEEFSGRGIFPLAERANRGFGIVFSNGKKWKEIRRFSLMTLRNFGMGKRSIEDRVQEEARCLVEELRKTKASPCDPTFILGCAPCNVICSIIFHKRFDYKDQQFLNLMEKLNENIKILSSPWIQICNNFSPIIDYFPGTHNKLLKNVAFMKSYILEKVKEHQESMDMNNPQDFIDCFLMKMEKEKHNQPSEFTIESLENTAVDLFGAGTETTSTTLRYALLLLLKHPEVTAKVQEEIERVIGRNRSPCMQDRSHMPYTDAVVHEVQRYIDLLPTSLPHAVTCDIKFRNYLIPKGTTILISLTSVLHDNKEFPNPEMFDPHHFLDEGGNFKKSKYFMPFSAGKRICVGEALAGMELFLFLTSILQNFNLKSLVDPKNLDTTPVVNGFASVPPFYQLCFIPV
# Cytochrome P450 2D6 (Homo sapiens), sequence (P10635 whole entry, looked up): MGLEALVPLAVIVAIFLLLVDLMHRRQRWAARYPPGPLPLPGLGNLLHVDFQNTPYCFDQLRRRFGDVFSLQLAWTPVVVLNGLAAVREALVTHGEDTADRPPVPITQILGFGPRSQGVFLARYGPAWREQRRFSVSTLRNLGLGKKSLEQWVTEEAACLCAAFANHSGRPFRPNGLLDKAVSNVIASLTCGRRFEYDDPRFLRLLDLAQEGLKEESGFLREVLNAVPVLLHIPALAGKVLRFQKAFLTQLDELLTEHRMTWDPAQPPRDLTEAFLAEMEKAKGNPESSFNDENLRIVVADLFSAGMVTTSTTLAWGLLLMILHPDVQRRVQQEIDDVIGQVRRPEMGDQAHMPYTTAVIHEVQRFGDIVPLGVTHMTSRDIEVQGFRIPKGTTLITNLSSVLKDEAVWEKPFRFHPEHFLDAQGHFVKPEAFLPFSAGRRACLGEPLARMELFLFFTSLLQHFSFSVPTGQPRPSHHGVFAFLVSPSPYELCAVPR
# N-terminal Xaa-Pro-Lys N-methyltransferase 1 (Homo sapiens), sequence (Q9BV86 whole entry, looked up): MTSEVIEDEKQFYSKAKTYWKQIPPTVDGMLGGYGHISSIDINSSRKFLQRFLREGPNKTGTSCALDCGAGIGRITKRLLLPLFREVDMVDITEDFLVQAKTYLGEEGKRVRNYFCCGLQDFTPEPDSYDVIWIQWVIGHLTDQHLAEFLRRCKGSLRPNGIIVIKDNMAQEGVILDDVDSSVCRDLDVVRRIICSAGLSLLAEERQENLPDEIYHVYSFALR
# Cytochrome P450 3A4 (Homo sapiens), sequence (P08684 whole entry, looked up): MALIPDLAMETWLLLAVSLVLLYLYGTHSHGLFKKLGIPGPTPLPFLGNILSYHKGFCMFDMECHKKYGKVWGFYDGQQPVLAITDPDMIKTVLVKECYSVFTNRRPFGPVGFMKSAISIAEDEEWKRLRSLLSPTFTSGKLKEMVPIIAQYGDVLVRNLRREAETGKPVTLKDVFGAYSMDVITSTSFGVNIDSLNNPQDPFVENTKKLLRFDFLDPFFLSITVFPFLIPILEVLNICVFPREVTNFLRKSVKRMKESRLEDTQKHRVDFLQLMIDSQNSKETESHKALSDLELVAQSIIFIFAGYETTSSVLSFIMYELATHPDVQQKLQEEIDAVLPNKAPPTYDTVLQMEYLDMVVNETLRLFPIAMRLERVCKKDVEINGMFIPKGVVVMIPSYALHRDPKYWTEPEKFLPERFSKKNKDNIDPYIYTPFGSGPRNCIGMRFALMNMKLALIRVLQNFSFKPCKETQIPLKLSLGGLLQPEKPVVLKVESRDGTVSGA
smiles,measurement,setting,value
O=C(CCCCl)c1ccc(F)cc1,outcome,[1],inactive
same,outcome,[2],inactive
same,Potency,[3],inactive
same,Potency,[4],inactive
same,Potency,[5],inactive
same,Potency,[6],inactive
CCCCCCCCCCCC[N+](C)(C)CCOc1ccccc1,outcome,[1],inactive
same,Potency,[3],1.74 µM (active)
same,Potency,[7],20 µM (active)
same,Potency,[5],1.33 µM (active)
same,Potency,[6],944 nM (active)
COc1cc(CC(C)N)cc2c1OCO2 (configuration not stated),outcome,[1],inactive
same,outcome,[2],inactive
same,Potency,[4],inactive
c1ccc2c(c1)Sc1ccccc1N2CC1CN2CCC1CC2 (configuration not stated),outcome,[1],inactive
same,Potency,[3],0.123 µM (active)
same,Potency,[4],inactive
same,Potency,[8],4.82 µM (active)
same,Potency,[9],0.383 µM (active)
ClCc1cccc(Cl)c1,outcome,[2],inactive
same,Potency,[3],20.4 µM (active)
same,Potency,[4],inactive
same,Potency,[5],inactive
same,Potency,[6],inactive
Oc1ccc([C@H]2CNCc3c2ccc(O)c3O)cc1O,outcome,[1],inactive
same,Potency,[3],inactive
same,Potency,[4],8.71 µM (active)
same,Potency,[7],inactive
same,"activity change, negative = inhibition",[10],1.13%
same,Potency,[11],18.3 µM (active)
CCN(CC)CCOC(=O)C(C)(c1ccccc1)c1ccccc1,outcome,[1],inactive
same,outcome,[2],inactive
same,Potency,[3],1.38 µM (active)
same,Potency,[4],3.89 µM (active)
same,Potency,[5],inactive
Cc1nnc2n1-c1sc(CCc3ccc(CC(C)C)cc3)cc1C(c1ccccc1Cl)=NC2C (configuration not stated),outcome,[1],inactive
same,Potency,[3],27.5 µM (active)
same,Potency,[4],15.5 µM (active)
same,Potency,[10],22.4 µM (active)
same,Potency,[5],7.5 µM (active)
same,Potency,[6],8410 nM (active)
CCOC(=O)NC(O)C(Cl)(Cl)Cl (configuration not stated),outcome,[1],inactive
same,outcome,[2],inactive
same,Potency,[3],inactive
same,Potency,[4],inactive
same,Potency,[5],inactive
same,Potency,[6],inactive
COc1ccc2c(C(=O)c3ccc(Cl)cc3)c(C)n(CC(=O)O)c2c1,outcome,[1],inactive
same,outcome,[2],inactive
same,Potency,[3],inactive
same,Potency,[5],inactive
same,Potency,[6],inactive
COc1ccc2c3c1O[C@H]1[C@@H](O)C=C[C@H]4[C@@H](C2)N(C)CC[C@@]341,outcome,[1],inactive
same,Potency,[4],inactive
same,Potency,[5],6.72 µM (active)
same,Potency,[6],6720 nM (active)
C[C@@H]1CN(C2CCC(C#N)(c3ccc(F)cc3)CC2)CC[C@]1(C(=O)O)c1ccccc1 (some centres not stated),outcome,[1],inactive
same,outcome,[2],inactive
same,Potency,[3],0.049 µM (active)
same,Potency,[4],inactive
same,Potency,[7],inactive
same,"activity change, negative = inhibition",[10],-31.8%
same,Potency,[5],inactive
same,Potency,[6],inactive
COc1ccc(OC)c(CC(C)N)c1 (configuration not stated),outcome,[1],inactive
same,outcome,[2],inactive
same,Potency,[3],6.05 µM (active)
same,Potency,[4],inactive
same,Potency,[5],inactive
same,Potency,[6],inactive
CN1C(=O)CN=C(c2ccccc2)c2cc([N+](=O)[O-])ccc21,outcome,[1],inactive
same,outcome,[2],inactive
same,Potency,[3],inactive
same,Potency,[4],inactive
same,Potency,[5],inactive
same,Potency,[6],inactive
O=C(O)c1nn(Cc2ccc(Cl)cc2Cl)c2ccccc12,outcome,[1],inactive
same,outcome,[2],inactive
same,Potency,[3],inactive
same,Potency,[4],inactive
same,Potency,[7],inactive
same,"activity change, negative = inhibition",[10],-33.8%
same,Potency,[5],inactive
same,Potency,[6],inactive
Cc1nnc2n1-c1sc(CCC(=O)N3CCOCC3)cc1C(c1ccccc1Cl)=NC2,outcome,[1],inactive
same,outcome,[2],inactive
same,Potency,[3],inactive
same,Potency,[4],inactive
same,Potency,[5],inactive
same,Potency,[6],inactive
CC(Cc1ccccc1)NCCCCl (configuration not stated),outcome,[1],inactive
same,outcome,[2],inactive
same,Potency,[3],1.23 µM (active)
same,Potency,[4],inactive
same,Potency,[7],inactive
COCC(=O)N(c1c(C)cccc1C)C(C)C(=O)OC (configuration not stated),outcome,[1],inactive
same,outcome,[2],inactive
same,Potency,[3],inactive
same,Potency,[4],inactive
same,Potency,[5],inactive
same,Potency,[6],inactive
CCCCC1C(=O)NC(=O)N(C2CCCCC2)C1=O (configuration not stated),outcome,[2],inactive
same,Potency,[3],inactive
same,Potency,[4],26.8 µM (active)
same,Potency,[7],inactive
same,Potency,[10],inactive
CCNc1nc(Cl)nc(NCC)n1,outcome,[1],inactive
same,outcome,[2],inactive
same,Potency,[3],inactive
same,Potency,[4],inactive
same,Potency,[5],inactive
same,Potency,[6],inactive
C[C@@H]1O[C@@H](O[C@@H]2C=C3CC[C@@H]4[C@H](CC[C@]5(C)[C@@H](c6ccc(=O)oc6)CC[C@]45O)[C@@]3(C)CC2)[C@H](O)[C@H](O)[C@H]1O,outcome,[1],inactive
same,outcome,[2],inactive
same,Potency,[3],inactive
same,"activity change, negative = inhibition",[10],-97.4%
same,Potency,[5],10.5 nM (active) and 4.7 nM (active)
same,Potency,[6],13.2 nM (active) and 7.5 nM (active)
COc1cc(N)c(Cl)cc1C(=O)NC1CN2CCC1CC2 (configuration not stated),outcome,[1],inactive
same,outcome,[2],inactive
same,Potency,[3],15.5 µM (active)
same,Potency,[4],inactive
same,Potency,[5],inactive
same,Potency,[6],inactive
CC(C)(C)OC(=O)c1ncn2c1[C@@H]1CCCN1C(=O)c1c(Br)cccc1-2,outcome,[1],inactive
same,outcome,[2],inactive
same,Potency,[3],inactive
same,Potency,[4],4.36 µM (active)
CCC1(CC)C(=O)NC(=O)NC1=O,outcome,[1],inactive
same,outcome,[2],inactive
same,Potency,[3],inactive
same,Potency,[12],inactive
same,Potency,[4],inactive
CC1N=C(N)OC1c1ccccc1 (configuration not stated),outcome,[2],inactive
same,Potency,[3],4.92 µM (active)
same,Potency,[4],inactive
CCN(CC)C(C)C(=O)c1ccccc1 (configuration not stated),outcome,[2],inactive
same,Potency,[3],inactive
same,Potency,[4],inactive
same,Potency,[5],inactive
same,Potency,[6],inactive
CC(CC(C(N)=O)(c1ccccc1)c1ccccc1)N(C)C (configuration not stated),outcome,[1],inactive
same,outcome,[2],inactive
same,Potency,[3],7.76 µM (active)
same,Potency,[4],inactive
same,Potency,[7],inactive
same,"activity change, negative = inhibition",[10],-7.18%
same,Potency,[5],inactive
same,Potency,[6],inactive
C[C@]12CC[C@H]3[C@@H](CCC4=CC(=O)CC[C@@H]43)[C@@H]1CC[C@@H]2O,outcome,[1],inactive
same,outcome,[2],inactive
same,Potency,[3],inactive
same,Potency,[4],inactive
same,Potency,[6],inactive
Cc1ccc([N+](=O)[O-])[c]2c1[O][Hg]2,outcome,[1],inactive
same,Potency,[3],0.347 µM (active)
same,Potency,[12],0.977 µM (active)
same,Potency,[4],0.436 µM (active)
same,Potency,[10],5.62 µM (active)
same,Potency,[11],0.728 µM (active)
same,Potency,[5],0.0841 µM (active)
same,Potency,[6],168 nM (active)
